Assay results reported in PubChem BioAssay.
The source made the active and inactive calls.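 The calls were made as follows, unless noted: active = luciferase signal above three times the same-plate solvent-only control wells; inactive = the rest.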

System: not listed separately
Assay: P. berghei load reduction in hepatocytes – cell-based, HepG2, luciferase luminescence, HepG2 viability, primary screen (AID 624349; in the data active = parasite load remaining mostly below about 12%, no sharp cut-off; inactive = mostly above about 10%;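 also: 100% = mean of DMSO negative control wells on the same plate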)
Conditions: P. berghei liver stage in HepG2, luciferase luminescence, concentration not given here; parasite load remaining: stronger effect = lower value; viability: measured here: HepG2 viability without parasites

Compound | viability [%] | parasite load remaining
CC[C@@H](C(=O)C(C)[C@@H](O)[C@H](C)CCc1ccc(C)c(O)c1C(=O)O)C1OC(CC)(C2CC[C@](O)(CC)[C@H](C)O2)C[C@@H]1C (some centres undefined) | 84.4 | -0.43% (inactive)
CC(=O)N[C@@H](Cc1c[nH]c2ccccc12)C(N)=O | 71.9 | 142% (inactive)
CC1=CC(=O)CC(C)(C)C1(O)/C=C/C(C)=C\C(=O)O (centres undefined) | 73.1 | 91.5% (inactive)

Biological target: Mitogen-activated protein kinase 7 (Homo sapiens) (UniProt Q13164)
Assay: Gal4-ERK5 driven luciferase induction – cell-based, HTS, primary screen (AID 1508626);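 also: luciferase driven by Gal4-ERK5 fusion binding five Gal4 sites before minimal TATA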
Conditions: HeLa Gal4-ERK5 transactivation, 18 h, at 5 µM, stronger effect = higher value

Chain of Mitogen-activated protein kinase 7 (Homo sapiens) (Q13164 whole entry, looked up, the tested form may be a part): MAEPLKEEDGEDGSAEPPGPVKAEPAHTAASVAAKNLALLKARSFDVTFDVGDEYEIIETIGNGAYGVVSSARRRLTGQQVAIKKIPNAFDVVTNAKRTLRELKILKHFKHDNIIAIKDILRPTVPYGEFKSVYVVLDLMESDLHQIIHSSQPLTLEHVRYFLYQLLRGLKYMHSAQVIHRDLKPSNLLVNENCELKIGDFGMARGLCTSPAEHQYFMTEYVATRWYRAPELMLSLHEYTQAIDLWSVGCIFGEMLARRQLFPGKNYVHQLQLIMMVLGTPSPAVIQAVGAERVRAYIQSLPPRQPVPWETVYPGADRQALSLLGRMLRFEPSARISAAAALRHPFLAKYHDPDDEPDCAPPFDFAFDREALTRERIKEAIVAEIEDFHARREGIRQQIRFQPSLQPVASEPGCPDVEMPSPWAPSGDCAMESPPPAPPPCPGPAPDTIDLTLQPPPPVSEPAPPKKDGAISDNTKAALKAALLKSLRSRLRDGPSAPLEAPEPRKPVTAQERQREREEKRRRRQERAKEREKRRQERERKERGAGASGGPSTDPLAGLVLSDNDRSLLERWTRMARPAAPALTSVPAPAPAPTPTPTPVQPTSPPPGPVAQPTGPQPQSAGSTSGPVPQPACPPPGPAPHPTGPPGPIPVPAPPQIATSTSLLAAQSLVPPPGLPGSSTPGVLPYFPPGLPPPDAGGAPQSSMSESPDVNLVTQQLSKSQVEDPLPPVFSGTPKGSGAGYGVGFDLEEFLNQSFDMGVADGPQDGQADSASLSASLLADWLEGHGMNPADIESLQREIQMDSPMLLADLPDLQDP

Compound | luciferase signal
COc1ccc(/C=C/C(=O)c2ccc(O)cc2O)cc1OC | 60 AU (inactive)
COc1cc(-c2oc3cc(O)ccc3c(=O)c2O)ccc1O | 92 AU (inactive)
CCC(=O)OCC(=O)[C@@]1(OC(=O)CC)[C@H](C)CC2C3C(Cl)CC4=CC(=O)C=C[C@]4(C)C3C(O)C[C@@]21C (some centres undefined) | 108 AU (inactive)
CC1(C)O[C@H]2[C@H](O)C[C@](O)(C(N)=O)C[C@H]2O1 | 20 AU (inactive)
CC1CCC2(OC1)OC1CC3C4CCC5C[C@@H](O)CCC5(C)C4=CCC3(C)C1C2C (some centres undefined) | 644 AU (active)
CC1C(=O)OC2CC34C5CC(C(C)(C)C)C36C(OC(=O)C6O)OC4(C(=O)O5)C21O (centres undefined) | 36 AU (inactive)
CO[C@H]1O[C@H](CO)C(O[C@@H]2OC(C(=O)O)[C@@H](O[C@H]3O[C@H](COS(=O)(=O)O)C(O[C@@H]4OC(C(=O)O)[C@@H](O[C@H]5O[C@H](CO)C(O[C@@H]6OC(C(=O)O)[C@@H](O[C@H]7O[C@H](COS(=O)(=O)O)C(O[C@@H]8OC(C(=O)O)=C[C@H](O)C8OS(=O)(=O)O)[C@H](O)[C@H]7NC(C)=O)[C@H](O)[C@H]6O)[C@H](O)[C@H]5NC(C)=O)[C@H](O)[C@H]4O)[C@H](O)[C@H]3NC(C)=O)[C@H](O)[C@H]2O)[C@H](O)[C@H]1NC(C)=O (some centres undefined) | 100 AU (inactive)
C/C1=C\CC(C)(C)/C=C/CC2(C)OC2CC1 (centres undefined) | 64 AU (inactive)
CC(C)CCC[C@@H](C)[C@H]1CC[C@H]2[C@@H]3CC[C@H]4C[C@H](O)CC[C@]4(C)[C@H]3CC[C@]12C | 140 AU (inactive)
CC(C)CCC[C@@H](C)[C@H]1CC[C@H]2[C@@H]3CC=C4CC(=O)CC[C@]4(C)[C@H]3CC[C@]12C | 20 AU (inactive)
COC(=O)Oc1ccccc1C(=O)O | 40 AU (inactive)
CC(=O)N[C@@H](Cc1c[nH]c2ccccc12)C(N)=O | 80 AU (inactive)
CC(C)CCC[C@@H](C)C1CC[C@H]2[C@@H]3CCC4CC(=O)CC[C@]4(C)[C@H]3CC[C@]12C (some centres undefined) | 52 AU (inactive)
C[C@H]1[C@@H](O)O[C@@H]2O[C@@]3(C)CC[C@H]4[C@H](C)CC[C@@H]1[C@@]24OO3 | 52 AU (inactive)
COC(=O)C[C@H]1C(C)(C)C(=O)[C@@H]2CC3C4=CC(=O)O[C@@H](c5ccoc5)[C@]4(C)CCC3[C@@]1(C)C2=O (some centres undefined) | 24 AU (inactive)
CC1=CC(=O)CC(C)(C)C1(O)/C=C/C(C)=C\C(=O)O (centres undefined) | 48 AU (inactive)
O=c1cc(-c2cccc(O)c2)oc2ccc(O)cc12 | 124 AU (inactive)
O=c1c(O)c(-c2ccc(O)cc2)oc2ccccc12 | 76 AU (inactive)
CC(=O)O[C@H]1CC[C@@]2(C)[C@@H](CC[C@@H]3[C@@H]2CC(=O)[C@]2(C)[C@@H]4[C@H](C[C@@H]32)O[C@]2(CC[C@@H](C)CO2)[C@H]4C)C1 | 56 AU (inactive)
C[C@H](CCC(=O)O)[C@H]1CC[C@H]2[C@@H]3CC[C@@H]4C[C@H](O)CC[C@]4(C)[C@H]3C=C[C@]12C | 16 AU (inactive)
O=S(=O)([O][Al])OC[C@H]1O[C@@](COS(=O)(=O)[O][Al])(O[C@H]2O[C@H](COS(=O)(=O)[O][Al])[C@@H](OS(=O)(=O)[O][Al])[C@H](OS(=O)(=O)[O][Al])[C@H]2OS(=O)(=O)[O][Al])[C@@H](OS(=O)(=O)[O][Al])[C@@H]1OS(=O)(=O)[O][Al] | 84 AU (inactive)
C=C[C@](C)(O)CCC=C(C)C | 36 AU (inactive)
O=c1c2cc(O)c(O)cc2oc2cc(O)c([C@@H]3O[C@H](CO)[C@@H](O)[C@H](O)[C@H]3O)c(O)c12 | 48 AU (inactive)
COC(=O)C[C@H]1C(C)(C)C(=O)[C@@H]2CC3=C4CC(=O)O[C@@H](c5ccoc5)[C@]4(C)CC[C@@H]3[C@@]1(C)C2=O | 32 AU (inactive)
NCCC(=O)c1ccccc1N | 88 AU (inactive)
CC(C)(O)[C@@H]1CC[C@](C)([C@H]2[C@@H](O)C[C@@]3(C)[C@@H]4C[C@H](O[C@@H]5O[C@H](CO)[C@@H](O)[C@H](O)[C@H]5O)[C@H]5C(C)(C)[C@@H](O[C@@H]6OC[C@@H](O)[C@H](O)[C@H]6O)CC[C@@]56C[C@@]46CC[C@]23C)O1 | 52 AU (inactive)
CC(=O)O[C@H]1CC[C@]2(C)C3=C(CC[C@H]2C1(C)C)[C@@]1(C)CC[C@@H]([C@H](C)CCC=C(C)C)[C@]1(C)CC3 | 28 AU (inactive)
C[C@H](CCC(=O)O)[C@H]1CC[C@H]2[C@@H]3CC[C@@H]4CCCC[C@]4(C)[C@H]3CC[C@]12C | 36 AU (inactive)
